The nature of assay [1]: NCI Yeast Anticancer Drug Screen. Data for the rad50 strain (AID 155).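 Note: 0% = growth of vehicle-only cultures of the same strain.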 The settings on record: S. cerevisiae rad50 strain growth inhibition, hits give high values. Put shortly: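 A DNA repair-deficient yeast mutant serves as the test organism; compound-induced growth inhibition is calculated against vehicle-treated cells.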
Assay [2] in a line: NCI Yeast Anticancer Drug Screen. Data for the mec2-1 strain (AID 157). The conditions noted are these: S. cerevisiae mec2-1 strain, hits give high values. The method, boiled down: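 Yeast mec2-1 mutant treated with compound. Readout: growth inhibition vs vehicle controls.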
Assay [3] in a line: NCI Yeast Anticancer Drug Screen. Data for the sgs1 mgt1 strain (AID 161).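 Note: 0% = growth of cultures given vehicle only.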 The settings on record: S. cerevisiae sgs1 mgt1 strain, hits give high values. The method, boiled down: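 Genetically altered yeast, compound exposure, growth inhibition relative to vehicle.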
Assay [4] in a line: NCI Yeast Anticancer Drug Screen. Data for the cln2 rad14 strain (AID 165).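 Note: 0% = growth equal to vehicle treated cultures.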 The conditions noted are these: S. cerevisiae cln2 rad14 strain, hits give high values. The method, boiled down: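 cln2 rad14 yeast strain; compound exposure; growth inhibition read vs vehicle controls.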
The nature of assay [5]: NCI Yeast Anticancer Drug Screen. Data for the bub3 strain (AID 167). The settings on record: S. cerevisiae bub3 mutant strain, hits give high values. Put shortly: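 Inhibition values come from growth of compound-treated mutant yeast normalised to vehicle-treated controls.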
Assay [6] is described as follows: NCI Yeast Anticancer Drug Screen. Data for the mlh1 rad18 strain (AID 175). The conditions noted are these: S. cerevisiae mlh1 rad18 strain growth inhibition, hits give high values. Put shortly:
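Yeast w/ defined DNA-repair lesions; compound exposure; growth vs vehicle controls → % inhibition.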

Where [7] appears, read: at 5.0 µM (retest, dose inferred, filed as 0.5).
The mark [8] stands for this setting: at 50.0 µM (retest, dose inferred, filed as 5.0).

Molecules are shown by their SMILES. This is part of a sample that, as a whole, favours compounds with a hit. Of some 79,000 tested, about 15% had one in any assay. Values without a mark were called inactive. Active and inactive are the calls of the source. Cut-off read from the data, not from the text of the source: active = growth inhibition above about 70%; inactive = the rest.

Turning to `CN1CCOC12CCC1(C)C(CCC3C4CCC(O)C4(C)CCC31)C2` (configuration not stated), the growth inhibition in assay [1] (setting [7]) is -11%; in assay [1] (setting [8]) it was -5%; in assay [1] (at 50.0 µM) it was 77.5% (active); in assay [2] (setting [7]), -14%; in assay [2] (setting [8]) it was -8%; in assay [2] (at 50.0 µM) it was 5.8%. Moreover, the growth inhibition in assay [3] (setting [7]) is -7%; in assay [3] (setting [8]), 9%; in assay [3] (at 50.0 µM), 58%; in assay [4] (setting [7]), 1%; in assay [4] (setting [8]), 8%; in assay [4] (at 50.0 µM) it was -6.75%. Moreover, the growth inhibition in assay [5] (setting [7]) is -22%; in assay [5] (setting [8]) it was -9%; in assay [5] (at 50.0 µM) it was 4.75%; in assay [6] (setting [7]), -12%; in assay [6] (setting [8]), -12%; in assay [6] (at 50.0 µM), 71.8% (active).

For `CC1c2c(n(C)c3ccccc23)C2CCC3(CO3)C1N2Cc1ccccc1` (configuration not stated), the growth inhibition in assay [1] (setting [7]) is 25%; in assay [1] (setting [8]) it was 97% (active); in assay [1] (at 50.0 µM), 90.5% (active); in assay [2] (setting [7]), 22%; in assay [2] (setting [8]), 99% (active); in assay [2] (at 50.0 µM) it was 92% (active). Further, the growth inhibition in assay [3] (setting [7]) was 42%; in assay [3] (setting [8]), 99% (active); in assay [3] (at 50.0 µM), 93.3% (active); in assay [4] (setting [7]) it was 24%; in assay [4] (setting [8]) it was 98% (active); in assay [4] (at 50.0 µM), 90% (active). Moreover, the growth inhibition in assay [5] (setting [7]) was 26%; in assay [5] (setting [8]), 99% (active); in assay [5] (at 50.0 µM), 92.5% (active); in assay [6] (setting [7]), 35%; in assay [6] (setting [8]), 98% (active); in assay [6] (at 50.0 µM), 92.2% (active).

On to `C1=C(/C=C2\CCCc3c(-c4ccccc4)cc(-c4ccccc4)[o+]c32)CCC/C1=C\C1=C2OC(c3ccccc3)=CC(c3ccccc3)=C2CCC1`, for which the growth inhibition in assay [1] (setting [7]) was -11%; in assay [1] (setting [8]) it was 14%; in assay [1] (at 50.0 µM), 36.6%; in assay [2] (setting [7]) it was 3%; in assay [2] (setting [8]), 2%; in assay [2] (at 50.0 µM) it was 52.8%. The growth inhibition in assay [3] (setting [7]) was 4%; in assay [3] (setting [8]) it was -8%; in assay [3] (at 50.0 µM), 66.6%; in assay [4] (setting [7]), 18%; in assay [4] (setting [8]) it was 25%; in assay [4] (at 50.0 µM) it was 40.9%. Besides, the growth inhibition in assay [5] (setting [7]) is 10%; in assay [5] (setting [8]), 30%; in assay [5] (at 50.0 µM) it was 71.2% (active); in assay [6] (setting [7]) it was 3%; in assay [6] (setting [8]), 35%; in assay [6] (at 50.0 µM), 31.9%.

Consider `O=c1[nH]c2ccccc2n1C1CCN(CCCC(c2ccc(F)cc2)c2ccc(F)cc2)CC1`, for which the growth inhibition in assay [1] (setting [7]) was -10%; in assay [1] (setting [8]), 34%; in assay [1] (at 50.0 µM), -14.8%; in assay [2] (setting [7]), 12%; in assay [2] (setting [8]), 11%; in assay [2] (at 50.0 µM), -11.4%. In addition, the growth inhibition in assay [3] (setting [7]) is 4%; in assay [3] (setting [8]), 83% (active); in assay [3] (at 50.0 µM), 48.7%; in assay [4] (setting [7]), -7%; in assay [4] (setting [8]), -4%; in assay [4] (at 50.0 µM) it was -24%. For the same compound, the growth inhibition was -2% in assay [5] (setting [7]); 10% in assay [5] (setting [8]); 72.9% (active) in assay [5] (at 50.0 µM); 14% in assay [6] (setting [7]); 92% (active) in assay [6] (setting [8]); 63.8% in assay [6] (at 50.0 µM).

On to `CCCCCCCCCCCCCC(=O)O[C@H]1CC[C@H](NC(=O)[C@H](OC)[C@H](O)[C@@H](O)[C@H](O)/C=C/C(C)C)C(=O)NC1`, for which the growth inhibition in assay [1] (setting [7]) is -1%; in assay [1] (setting [8]), 93% (active); in assay [1] (at 50.0 µM) it was 88.1% (active); in assay [2] (setting [7]), 4%; in assay [2] (setting [8]), 96% (active); in assay [2] (at 50.0 µM), 87.4% (active). For the same compound, the growth inhibition is -2% in assay [3] (setting [7]); 92% (active) in assay [3] (setting [8]); 89.5% (active) in assay [3] (at 50.0 µM); 11% in assay [4] (setting [7]); 93% (active) in assay [4] (setting [8]); 71.5% (active) in assay [4] (at 50.0 µM). The growth inhibition in assay [5] (setting [7]) was 4%; in assay [5] (setting [8]) it was 96% (active); in assay [5] (at 50.0 µM), 92.2% (active); in assay [6] (setting [7]), -1%; in assay [6] (setting [8]), 94% (active); in assay [6] (at 50.0 µM), 85.6% (active).

In the case of `COC12C(COC(N)=O)C3=C(C(=O)C(C)=C(N)C3=O)N1CC1C2N1C` (configuration not stated), the growth inhibition in assay [1] (setting [7]) is 10%; in assay [1] (setting [8]), 74% (active); in assay [1] (at 50.0 µM), 43.6%; in assay [2] (setting [7]), 16%; in assay [2] (setting [8]), 84% (active); in assay [2] (at 50.0 µM), 44.6%. The growth inhibition in assay [3] (setting [7]) was 16%; in assay [3] (setting [8]), 77% (active); in assay [3] (at 50.0 µM), 55.7%; in assay [4] (setting [7]), 1%; in assay [4] (setting [8]) it was 77% (active); in assay [4] (at 50.0 µM), 38.4%. The growth inhibition in assay [5] (setting [7]) is 5%; in assay [5] (setting [8]) it was 55%; in assay [5] (at 50.0 µM), 31%; in assay [6] (setting [7]), 34%; in assay [6] (setting [8]), 92% (active); in assay [6] (at 50.0 µM), 75.8% (active).

For the compound `O=NN(CC(=O)O)c1ncccn1`, the growth inhibition in assay [1] (setting [7]) was -1%; in assay [1] (setting [8]) it was 0%; in assay [1] (at 50.0 µM) it was -6.25%; in assay [2] (setting [7]) it was -3%; in assay [2] (setting [8]), 0%; in assay [2] (at 50.0 µM), 1.45%. In addition, the growth inhibition in assay [3] (setting [7]) is -2%; in assay [3] (setting [8]) it was -3%; in assay [3] (at 50.0 µM) it was -8.05%; in assay [4] (setting [7]) it was -6%; in assay [4] (setting [8]), 1%; in assay [4] (at 50.0 µM), 36.7%. The growth inhibition in assay [5] (setting [7]) was -2%; in assay [5] (setting [8]), 0%; in assay [5] (at 50.0 µM), -13.4%; in assay [6] (setting [7]), -1%; in assay [6] (setting [8]), -2%; in assay [6] (at 50.0 µM), 29.4%.

With `Cc1ccc(OP(=O)(Oc2ccc(C)cc2)Oc2ccc(C)cc2)cc1.Cc1ccc(OP(=O)(Oc2ccc(C)cc2)Oc2ccc(C)cc2)cc1.Cc1ccc(OP(=O)(Oc2ccc(C)cc2)Oc2ccc(C)cc2)cc1.Cc1ccc(OP(=O)(Oc2ccc(C)cc2)Oc2cccc(C)c2)cc1.[Cd+2].[O-][Cl+3]([O-])([O-])O`, the growth inhibition in assay [1] (setting [7]) is 12%; in assay [1] (setting [8]), 64%; in assay [1] (at 50.0 µM) it was 58.6%; in assay [2] (setting [7]), 6%; in assay [2] (setting [8]) it was 33%; in assay [2] (at 50.0 µM), 45%. Further, the growth inhibition in assay [3] (setting [7]) was 9%; in assay [3] (setting [8]), 29%; in assay [3] (at 50.0 µM), 20%; in assay [4] (setting [7]), -11%; in assay [4] (setting [8]), 32%; in assay [4] (at 50.0 µM) it was 62.6%. The growth inhibition was 10% in assay [5] (setting [7]); 23% in assay [5] (setting [8]); 36.6% in assay [5] (at 50.0 µM); 10% in assay [6] (setting [7]); 36% in assay [6] (setting [8]); 39.2% in assay [6] (at 50.0 µM).

As for `CCSc1nc(=[N+]2CCCC2)ss1`, the growth inhibition is 33% in assay [1] (setting [7]); 99% (active) in assay [1] (setting [8]); 98.5% (active) in assay [1] (at 50.0 µM); 25% in assay [2] (setting [7]); 100% (active) in assay [2] (setting [8]); 97.5% (active) in assay [2] (at 50.0 µM). For the same compound, the growth inhibition is 36% in assay [3] (setting [7]); 99% (active) in assay [3] (setting [8]); 98.8% (active) in assay [3] (at 50.0 µM); 29% in assay [4] (setting [7]); 100% (active) in assay [4] (setting [8]); 81.7% (active) in assay [4] (at 50.0 µM). Moreover, the growth inhibition in assay [5] (setting [7]) was 17%; in assay [5] (setting [8]) it was 100% (active); in assay [5] (at 50.0 µM), 89.3% (active); in assay [6] (setting [7]) it was 44%; in assay [6] (setting [8]), 99% (active); in assay [6] (at 50.0 µM), 97% (active).
